Laboratory results from the supplement of paper PMC13380429.
Values without a mark were called inactive.

System: Vero E6 infected with SARS-CoV-2
Test: inhibition of SARS-CoV-2 cytopathic effect; higher = more antiviral protection, active = above 15
Conditions: 48 h

SMILES | inhibition of SARS-CoV-2 cytopathic effect (1 nM) [%] | inhibition of SARS-CoV-2 cytopathic effect (8.33 nM) [%] | inhibition of SARS-CoV-2 cytopathic effect (100 nM) | inhibition of SARS-CoV-2 cytopathic effect (833.33 nM) [%] | inhibition of SARS-CoV-2 cytopathic effect (10000 nM)
CN[C@H]1CC[C@@H](c2ccc(Cl)c(Cl)c2)c2ccccc21 | -7.46 | 3.54 | 8.81% | -0.02 | 12.1%
Cc1ccc(C23CNCC2C3)cc1 (stereo not given) [bicifadine] | 0.67 | -0.49 | 0.91% | -1.53 | -0.3%
C[C@@H](N[C@H]1CCCC[C@@H]1NC(=O)c1ccc(Cl)cc1)c1cccc2ccccc12 [Calhex-231] | -0.12 | -0.88 | 1.31% | 5.65 | -1.86%
CN1[C@@H]2CC[C@H]1C[C@@H](OC1c3ccccc3CCc3ccccc31)C2 [deptropine] | 0.19 | 0.38 | 1.32% | -0.87 | 12.7%
C[C@]12CC[C@@H]3c4ccc(OC(=O)c5ccccc5)cc4CC[C@H]3[C@@H]1CC[C@@H]2O [estradiol-benzoate] | -5.16 | -2.11 | -2.68% | -4.8 | -5.99%
CCNC(=O)[C@H]1O[C@@H](n2cnc3c(N)nc(NCCc4ccc(CCC(=O)O)cc4)nc32)[C@H](O)[C@@H]1O | -1.55 | -1.11 | -2.43% | -1.74 | 1.23%
CNc1nc(-c2ccc3c(N)n[nH]c3c2)cc(N2C[C@@H](C(=O)NC3CCCCC3)CC[C@H]2C)n1 | 2.6 | 3.93 | 1.23% | 0.1 | -5.35%
Nc1ccn([C@@H]2O[C@@](CO)(CCl)[C@@H](O)[C@H]2F)c(=O)n1 | 3.35 | 2.02 | -3.04% | -0.34 | 2.59%
COc1cc2c(cc1OC)CN(CCc1ccc(NC(=O)c3cccc4c(=O)c5cccc(OC)c5[nH]c34)cc1)CC2 [elacridar] | 14.2 | 2.41 | 0.67% | -0.09 | -4.73%
C[C@H](N)C(=O)O [L-alanine] | 1.06 | -0.48 | 0.43% | -0.48 | -4.52%
CCCn1c(=O)[nH]c2nc(-c3ccc(S(=O)(=O)N4CCN(c5ccc(Cl)cc5)CC4)cc3)[nH]c2c1=O | -0.12 | 0.44 | -0.16% | 1.71 | 1.22%
CNCCC(Oc1ccc(C(F)(F)F)cc1)c1ccccc1 (stereo not given) [fluoxetine] | -10.3 | 0.27 | -2.53% | -3.36 | -9.56%
N#CC(C#N)=Cc1ccc(O)c(O)c1 [tyrphostin-AG-18] | 2.32 | 2.46 | 0.83% | 0.73 | 0.85%
CCCC(=O)O [sodium-butyrate] | -1.28 | -0.1 | 1.57% | -0.53 | 0.24%
CCCN(CCC)CCc1ccc(OC)c(OCCc2ccccc2)c1 | -1.09 | -0.82 | 0.93% | 0.13 | -2.05%
CCCCOc1ccc(-c2cncc(C(=O)NCc3cccnc3N3CCOCC3)c2)cc1Cl | -0.69 | -2.48 | -0.55% | -1.43 | -3.95%
COc1cc2ncnc(Nc3cccc(Br)c3)c2cc1OC | -2.89 | -3.44 | -2.56% | -11.5 | 36.3% (active)
CCOC(=O)N[C@@H]1CC[C@@H]2[C@@H](C1)C[C@H]1C(=O)O[C@H](C)[C@H]1[C@H]2/C=C/c1ccc(-c2cccc(F)c2)cn1 [vorapaxar] | -1.52 | -0.15 | -0.3% | -0.44 | 0.22%
CC1(C)CC(=O)C(C2C3=C(CC(C)(C)CC3=O)Oc3ccccc32)C(=O)C1 (stereo not given) | -0.63 | 0.77 | -0.14% | 1.93 | -2.4%
Oc1ccc(CC2NCCc3cc(O)c(O)cc32)cc1 (stereo not given) [higenamine] | 1.31 | 2.53 | 1.77% | -0.52 | -2.56%
N#Cc1cc(-c2n[nH]c(-c3ccncc3)n2)ccn1 [topiroxostat] | 0.4 | 0.34 | 3.87% | -0.47 | 0.11%

SMILES | inhibition of SARS-CoV-2 cytopathic effect (1 nM) [%] | inhibition of SARS-CoV-2 cytopathic effect (8.33 nM) [%] | inhibition of SARS-CoV-2 cytopathic effect (100 nM) | inhibition of SARS-CoV-2 cytopathic effect (833.33 nM) [%] | inhibition of SARS-CoV-2 cytopathic effect (10000 nM)
O=C(CN1CCNCC1)NC1CCCCC1 [esaprazole] | -1.96 | -1.47 | -0.45% | -0.95 | -1.46%
CC(C)(Oc1ccc(CCNC(=O)c2ccc(Cl)cc2)cc1)C(=O)O [bezafibrate] | -1.42 | 0.91 | -1.38% | 0.02 | -0.38%
Nc1ccn([C@H]2C[C@H](O)[C@@H](CO)O2)c(=O)n1 [torcitabine] | -1.42 | -0.61 | 0.39% | -0.39 | 1.92%
N=C(N)NC(=N)Nc1cccc(Cl)c1 [m-chlorophenylbiguanide] | 4.17 | 4.54 | 0.58% | -7.74 | -1.2%
CN(C)CCCCC(=O)Nc1ccc(NC(=S)NC(=O)c2ccc(C(C)(C)C)cc2)cc1 [tenovin-6] | -2.53 | 0.01 | -0.72% | 4.3 | 18% (active)
C[C@]12CC[C@@H]3c4ccc(O)cc4CC[C@H]3[C@@H]1CCC2=O [estrone] | 1.09 | 1.93 | -0.92% | 0.5 | 2.53%
CCCCCCCCCCCCCCCCCCCCCC(=O)O | 2.81 | 2.25 | 1.57% | 0.29 | 1.77%
C[C@@H]1C[C@H]2[C@@H]3CCC4=CC(=O)C=C[C@]4(C)[C@@]3(Cl)[C@@H](O)C[C@]2(C)[C@@]1(OC(=O)c1ccco1)C(=O)CCl | -0.2 | -2.64 | -2.34% | -2.86 | 3.12%
Cc1[nH]c2ccccc2c1CCNC(=O)c1cccs1 | -3.95 | -2.61 | -2.69% | 1.32 | 16% (active)
NCCCS(=O)(=O)O [tramiprosate] | 2.5 | 3.61 | 3.29% | 3.22 | 2.51%
CC(=O)N(c1onc(C)c1C)S(=O)(=O)c1ccc(N)cc1 [sulfisoxazole-acetyl] | -4.04 | -3.48 | -3.58% | -0.91 | 0.37%
C[C@@H]1CCO[C@H]2Cn3cc(C(=O)NCc4ccc(F)cc4F)c(=O)c(O)c3C(=O)N12 [dolutegravir] | -0.6 | 1.42 | 4% | 1.93 | 4.1%
C[C@H](Oc1cc(-c2cnn(C3CCNCC3)c2)cnc1N)c1c(Cl)ccc(F)c1Cl [crizotinib-(S)] | 0.35 | -0.2 | -0.33% | -0.47 | 54.7% (active)
OCCN1C[C@H](O)[C@@H](O)[C@H](O)[C@H]1CO [miglitol] | -4.01 | -3.41 | 52.1% (active) | -3.71 | -4.78%
Cc1ccc2c(=O)c3ccccc3n(CCCN)c2c1C | 3.67 | 4.23 | -0.41% | 1.46 | -13.1%
COc1cc(O)c(C(=O)c2ccccc2)cc1S(=O)(=O)O [sulisobenzone] | 1.82 | 1.76 | -0.05% | -2.93 | 1.98%
Cc1cccc(C(=O)O)c1O [hydroxytoluic-acid] | -9.06 | -7.41 | -5.24% | -2.47 | -10.5%
COc1cc(O)c2c(c1)C(=O)c1cc(C)cc(O)c1C2=O [rheochrysidin] | 1.91 | 1.62 | 1.33% | -0.52 | -0.59%
CCC(=O)O[C@@H](O[P@@](=O)(CCCCc1ccccc1)CC(=O)N1C[C@H](C2CCCCC2)C[C@H]1C(=O)O)C(C)C [fosinopril] | -0.77 | 0.8 | 2.37% | 1.19 | 3.18%
Cn1cc(-c2cnc3ccc4ccc(CS(=O)(=O)NCc5ccccn5)cc4c(=O)c3c2)cn1 | 1.02 | 0.57 | 1.94% | 3.38 | 1.59%
